Source: PubChem
SNCA expr inh = reduces expression of the alpha-synuclein gene; AID 1671194; Potency, µM (top dose mostly 57.2 µM), without a hit: at the highest dose activity change, negative = inhibition, most hits filed as inhibitors; HEK-293 SNCA-luciferase knock-in, luminescence, 24 h; 0.17% of 140,000 active;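 further: plate controls were DMSO cells for no effect and cell-free wells for full effect; nearly all actives have a fitted effect of over 45% in size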
NPR1 antag = human Npr1 receptor antagonism; P16066; HEK293 hNpr1 GloSensor cGMP, ANP-stimulated luminescence; Potency, µM (highest dose often 46.3 µM), for the others: at the highest dose activity change, negative = inhibition, hits mostly inhibitors; 1.6% of 76,000 active; AID 1347048; calls by dose curve; further: nearly all actives have a fitted effect of over 60% in size
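Compound pre-incubated 30 min at room temperature on GloSensor-loaded HEK293 cells stably carrying hNpr1 and the pGS-40F cGMP biosensor. Stimulation uses hNppA at 0.1 nM final; luminescence is taken at baseline and 20 min post-agonist.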
SNCA viab count = reduces viability of HEK-293 SNCA reporter cells. HEK-293-SNCA-luc viability, GF-AFC fluorescence, 24 h. Potency, µM (top dose mostly 57.1 µM), inactives show top-dose activity change, negative = cytotoxicity, usual class: cytotoxic. 0.12% of 150,000 active. AID 1671193;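 further: 0% = DMSO-treated cells and -100% = medium-only wells without cells; nearly all actives have a fitted effect of over 30% in size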
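HEK-293-SNCA-luc cells (1500/well) plated 24 h, then exposed 24 h to a dilution series; GF-AFC added 30 min at 37C, fluorescence 405/540 nm; normalised to medium-only and DMSO wells, Hill fit.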
3T3 cytotox = cytotoxic compounds in NIH 3T3 cells; 4.3% of 94,000 active; NIH 3T3 viability, CellTiter-Glo ATP luminescence, 48-72 h; Potency, µM (highest dose often 96.7 µM), inactives show at the top dose activity change, negative = cytotoxicity, hits mostly inhibitors; further: nearly all actives have a fitted effect of over 55% in size
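First NIH 3T3 cells are plated at 400 cells/well; next compound is pinned in; then plates incubate 48 or 72 hr at 37 °C; finally CellTiter-Glo is added and luminescence read after 10 min.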
FLuc inh = blocks purified firefly luciferase enzyme activity. P08659. purified P. pyralis luciferase, luminescence, biochemical. Potency, µM (series often up to 115 µM), actives largely listed as inhibitors. 2.5% of 76,000 active. AID 1347043; further: nearly all actives have a fitted effect of over 65% in size
Target sequence (P08659 whole entry, looked up): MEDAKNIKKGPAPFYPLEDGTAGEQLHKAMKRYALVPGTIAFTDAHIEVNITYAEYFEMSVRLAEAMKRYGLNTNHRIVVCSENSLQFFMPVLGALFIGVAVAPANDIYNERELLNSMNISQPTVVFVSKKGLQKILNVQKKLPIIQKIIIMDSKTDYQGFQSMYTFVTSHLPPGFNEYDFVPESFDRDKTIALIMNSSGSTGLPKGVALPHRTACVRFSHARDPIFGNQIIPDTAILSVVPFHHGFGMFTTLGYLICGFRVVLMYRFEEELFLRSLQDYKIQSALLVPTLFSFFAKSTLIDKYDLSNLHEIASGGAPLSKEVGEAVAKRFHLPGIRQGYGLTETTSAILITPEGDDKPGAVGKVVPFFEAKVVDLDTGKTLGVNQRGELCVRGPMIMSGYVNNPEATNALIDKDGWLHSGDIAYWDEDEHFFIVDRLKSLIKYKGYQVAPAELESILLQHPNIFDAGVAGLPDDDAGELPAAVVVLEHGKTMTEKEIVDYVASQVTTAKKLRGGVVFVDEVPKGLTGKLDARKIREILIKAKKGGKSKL
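Inhibitors were tested against purified firefly luciferase in a biochemical, low-substrate format (both substrates at 10uM) and luminescence measured with a CCD imager.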
HEK293 tox = HEK 293 cell cytotoxicity; HEK 293 viability, ATP luminescence (CellTiter-Glo), 48-72 h; Potency, µM (series often up to 115 µM), for the others: at the top dose activity change, negative = cytotoxicity, most hits filed as inhibitors; 6.6% of 94,000 active; further: nearly all actives have a fitted effect of over 60% in size
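HEK 293 seeded at 250 cells/well receive compound via pintool. After 48 or 72 hr at 37 degree Celsius, 5% CO2 and 95% humidity, CellTiter-Glo is dispensed and luminescence read following 10 min at room temperature.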
The depositor's hits bear a star; i = inactive; u = inconclusive; x = not tested or not shown; ! = not confirmed by another sample; [ ] = another dose, or the depositor's remark. This is a sample that favours compounds with a hit; in the whole collection about 7.4% have one here. Unless noted, the call rests on the fitted dose curve; in most records, active means well fitted curve in the direction sought with a large enough effect; inconclusive means small, poorly fitted or top-dose-only effect, or another doubt; inactive means no such curve, though single readings can be large; an effect the other way counts as inactive or inconclusive. Unless noted, on the % scale 0 is the no-effect control and ±100 the full control effect; potency means the concentration at half of the fitted maximal effect.

SMILES	SNCA expr inh	NPR1 antag	SNCA viab count	3T3 cytotox	FLuc inh	HEK293 tox
N#Cc1ccc(C(=O)N2CCC(n3cc(-c4nc(-c5ccccc5)no4)nn3)C2)cc1 (stereo unspecified)	-11%	u	-7%	u	u	u
Cn1nc(C2CC2)cc1NC(=O)c1ccccc1	14%[87.6 µM]	x	-3%[87.6 µM]	-22%[138 µM]	x	-32%[172 µM]
Cc1noc(-c2ccc(-c3noc(-c4ccc(C(F)(F)F)cc4)n3)cc2)n1	33%	x	6%	x	x	x
COc1ccc(CNC(=O)c2nc(SC(C)C)ncc2Cl)cc1	-2%	x	21%	x	x	x
COc1ccccc1-c1cc(C(=O)Nc2ccc(F)cc2)nn2cnnc12	-5%	x	-10%	-30%	x	u
COc1ccccc1-c1ccc(CN2CCC(NC(=O)Cc3ccc(F)cc3)C2)cc1 (stereo unspecified)	u	x	-1%[12.5 µM]	40µM*	x	40µM*
CN1CCC2(C1)CN(Cc1ccccc1)c1ccc(C(=O)NC3CC3)cc12 (stereo unspecified)	-10%[87.6 µM]	10%[70.6 µM]	8%[87.6 µM]	-26%[138 µM]	i	u
O=C(NC1CCN(Cc2cccc(-c3ccc(F)c(F)c3)c2)CC1)c1ccc(C(F)(F)F)cc1	-29%	x	1%	-31%	x	-17%
Cc1nn2c(c1-c1ccccc1Oc1ccccc1)N(C(=O)c1cccc(C#N)c1)CCC2	-13%[87.6 µM]	-19%[70.6 µM]	1%[87.6 µM]	u	i	71µM*
CC(=O)N1CCCC(C(=O)N2CCC(N3Cc4cccn4C3=O)CC2)C1 (stereo unspecified)	15%	x	3%	3%	x	i
O=C(NCc1cccc(F)c1)[C@@H]1CCCN1c1nccc(Nc2ccccc2Cl)n1	6%	x	-14%[12.5 µM]	u	x	u
CSc1ccc(-c2cccc(C(=O)NCC(=O)NC(C)C)c2)cc1	9%[87.6 µM]	x	-4%[87.6 µM]	u	x	u
COCCCNC(=O)c1nc2sccn2c1-c1ccc(C(F)(F)F)cc1	21%	x	-14%	u	x	-18%
CN(C)S(=O)(=O)N1CC(n2cnnc2C2CCCO2)C1 (stereo unspecified)	5%	x	0%	-12%	x	-15%
CCC(CC)Nc1ncnc2c1CN(C1CCCNCC1)C(=O)CN2C (stereo unspecified)	-12%	x	0%	-7%	x	0%
Cc1oc(-c2cccc(Oc3ccccc3)c2)nc1CN1CC[C@H](N(C)C)C1	1%	11%	-4%	79µM*	i	u
CC(C)(C)CC(=O)N1CCC(O)(c2csc(CN3CCc4ccccc4C3)n2)CC1	u	-21%[70.6 µM]	-6%[87.6 µM]	u	i	71µM*
COc1cccc(-c2noc(CC3CCN(C(=O)c4cc(OC)c(OC)c(OC)c4)CC3)n2)c1	4%	-18%	-15%	u	i	45µM*
CNC(=O)C1C(=O)NCC12CCN(C(=O)c1ccc(C(C)(C)C)cc1)CC2 (stereo unspecified)	x	x	x	u	x	-5%
COCCNC(=O)c1ccc2oc(-c3ccc(OC)nc3)nc2c1	-4%	x	-1%	-18%	x	u
CN(C)c1ccc(NC(=O)CCn2ccn3nc4c(c3c2=O)CCCC4)cc1	30%	-1%	-14%	-26%	40µM*	u
Cc1ccc(-c2cc(-c3cccnc3)c3cncn3c2)cn1	8%[87.6 µM]	-14%[70.6 µM]	-8%[87.6 µM]	40µM*	i	u
O=C(NCCc1ccc(Cl)cc1)C1CCCN1C(=O)c1cccc(-c2ccccn2)c1 (stereo unspecified)	5%	x	-26%	u	x	u
O=C([C@H]1CCCN1C(=O)c1ccc(F)cc1)N1CCCC(c2nc3ccncc3[nH]2)C1 (stereo partly specified)	2%	x	-1%	-9%	x	-13%
Fc1ccc2nc([C@H]3CCN(C4CCC4)C3)[nH]c2c1	-29%[87.6 µM]	40µM*	-3%[87.6 µM]	u	5µM*	u
SMILES	SNCA expr inh	NPR1 antag	SNCA viab count	3T3 cytotox	FLuc inh	HEK293 tox
Cc1ccc(C(=O)N2CCC(CCC(=O)N3CCCCC3)CC2)cc1	44%	2%	-9%	-13%	28µM*	u
COC(=O)c1ccc2nc(C[C@@H]3C[C@@H](C(C)C)[C@H](CN)C=C3C)[nH]c2c1	13%[87.6 µM]	-10%[70.6 µM]	-22%[87.6 µM]	63µM*	i	u
CCCNc1cc(N2CCC(CCC(=O)NCc3ccccc3Cl)CC2)ncn1	2.8µM*	-13%	-7%	-27%	u	u
CN1C[C@@H](NC(=O)c2ccc(F)cc2)C[C@H]1c1nc(-c2ccc3c(c2)OCO3)no1	34%[87.6 µM]	-8%[70.6 µM]	-19%[87.6 µM]	u	i	79µM*
c1cc(-c2cc(-c3cn[nH]c3)cn3cncc23)ccn1	u	1%[70.6 µM]	-14%[87.6 µM]	28µM*	i	35µM*
O=C1NCc2ccccc2CC12CCCN(Cc1ccc(Cl)cc1)C2 (stereo unspecified)	-3%	x	1%	u	x	u
O=C(OCc1ccccc1)N1CCOCC12CCN(Cc1cccs1)CC2	u	3%[70.6 µM]	-21%[87.6 µM]	28µM*	i	u
CC(C)CN(CC1CN(C(=O)c2cccc(Cl)c2)CCO1)C(=O)c1cccc2ccccc12 (stereo unspecified)	-11%	-20%	-10%	u	i	35µM*
CCc1ccc(NC(=O)Cn2c(-c3cccc(Cl)c3)nc(C)c(CCO)c2=O)cc1	-1%	0%	-25%	u	i	28µM*
CN(C)c1cccc(C(=O)NCC2CCN(c3cc(-c4ccc(Cl)cc4)[nH]n3)CC2)c1	-1%	-27%	-23%	40µM*	u	u
Fc1ccc(-c2ccc3ncc(Nc4ccc(Cl)cn4)n3n2)cc1	u	-23%[70.6 µM]	0%[87.6 µM]	100µM*	i	100µM*
CC(=O)N1CCC2(CC1)OC(=O)N(Cc1ccccc1F)C2(C)c1ccccc1 (stereo unspecified)	8%[87.6 µM]	-2%[70.6 µM]	9%[87.6 µM]	35µM*	i	-3%[172 µM]
O=C(NCCc1ccccc1)c1nc2sccn2c1-c1ccc(C(F)(F)F)cc1	u	x	-26%	14µM*	x	u
Cc1ccc(CN2CCC(N3C(=O)c4c(c(C)nn4-c4ccccc4)C3C3CC3)CC2)cc1 (stereo unspecified)	x	x	x	-4%	x	i
COCCNC(=O)C1CC(=O)N(C2CN(S(=O)(=O)Cc3ccccc3)C2)C1 (stereo unspecified)	-6%	x	5%	-20%	x	-3%
COCCN1C(=O)[C@@H]2C[C@@H](CN2Cc2ccc(OC(F)(F)F)cc2)Oc2ccccc21	-24%	10%	-15%	u	i	u
O=C(N[C@H]1CCN2C(=O)c3ccc(Cl)cc3NC(=O)[C@H]12)c1cccs1	-14%[87.6 µM]	1%[70.6 µM]	-8%[87.6 µM]	89µM*	i	-7%[172 µM]
